# According to PubChem BioAssay AID1259370 (Center for Chemical Genomics, University of Michigan, 2018):
# The campaign covered roughly 94,000 compounds. About 680 (0.72%) were called active. Cut-off read from the data, not from the text of the source: active = z-score above about 3.2; inactive = the rest. For the sample, actives were picked, then their nearest neighbours and some compounds at random.
# Molecular target: M-phase inducer phosphatase 2 (Homo sapiens) + Cyclin-dependent kinase 2 (Homo sapiens) + Cyclin-A2 (Homo sapiens) (UniProt P30305+P24941+P20248)
# Assay: primary biochemical HTRF screen for blockers of M-phase inducer phosphatase 2 binding to CDK2/cyclin A (AID 1259370)
# Conditions: HTRF CDC25B-CDK2/CyclinA binding, anti-His/anti-Flag; stronger effect = higher value
row,SMILES,z-score
1,O=C1c2ccc3c4c(ccc(c24)C(=O)N1c1ccccc1)C(=O)N(c1ccccc1)C3=O,-2.52 (inactive)
2,CCCCc1c(O)nc(SCC(=O)NCc2ccco2)[nH]c1=O,4.39 (active)
3,NC(=O)c1c(NC(=O)c2ccc(Br)o2)sc2c1CCCC2,-10.5 (inactive)
4,C=CCOc1ccc(C2C3=C(CCCC3=O)NC3=C2C(=O)CCC3)cc1,15.9 (active)
5,O=C(/C=C/c1ccc(Cl)cc1)Nc1ccc(-c2nc3ccccc3o2)c(O)c1,-2.66 (inactive)
6,N=C1C(c2nc3ccccc3[nH]2)=C(O)CN1c1ccc(Oc2ccccc2)cc1,1.4 (inactive)
7,O=C(NC1CCc2ccccc21)c1cc2c(s1)CCC2 (centres undefined),-1.04 (inactive)
8,CCOc1ccc(C2CC(=O)Nc3nc(SC)[nH]c(=O)c32)cc1OC (centres undefined),-2.13 (inactive)
9,Cn1c(C(=O)N2CCC(C(=O)N3CCN(c4ccccc4)CC3)CC2)cc2sccc21,-0.7 (inactive)
10,Cc1ccc2oc(-c3cccc(N4C(=O)c5cccnc5C4=O)c3)nc2c1,16 (active)
11,O=c1c(S(=O)(=O)c2ccc(Cl)cc2)c[nH]c2ccc(F)cc12,0.19 (inactive)
12,CCCCN(Cc1ccco1)C(=O)Cn1ncc2c1-c1cc(C)ccc1OC2,-2.75 (inactive)
13,COC(=O)c1ccc(N2CSC3=C(C#N)C(c4ccc(Cl)cc4)CC(=O)N3C2)cc1 (centres undefined),7.06 (active)
14,CCOC(=O)C1=C(C)NC2=C(C(=O)CC(c3cccs3)C2)C1c1cc(Br)ccc1F (centres undefined),-0.66 (inactive)
15,N#Cc1c(-c2ccco2)cc(-c2ccc(Br)cc2)nc1N,-0.1 (inactive)
16,COc1ccc(N2CSC3=C(C#N)C(c4cccc(Br)c4)CC(=O)N3C2)cc1 (centres undefined),4.67 (active)
17,Cc1[nH]c2ccccc2c1C1(O)C(=O)N(Cc2cccs2)c2ccc(Br)cc21 (centres undefined),1.66 (inactive)
18,Cc1ccc(-c2nnc(C3CCN(S(=O)(=O)c4c(C)cc(C)cc4C)CC3)o2)cc1,0.05 (inactive)
19,O=C(C(=O)N1CCc2ccccc2C1)c1c[nH]c2ccccc12,10.4 (active)
20,CC1CC(C)CN(C(=O)C(=O)c2c[nH]c3ccccc23)C1 (centres undefined),-1.24 (inactive)

row,SMILES,z-score
1,O=C(NCCN1CCOCC1)c1nnc(CS(=O)(=O)c2ccccc2)o1,-1.86 (inactive)
2,COc1cccc(CNCc2ccc3c(c2)OCO3)c1,2.98 (inactive)
3,CNC(=O)c1c(NC(=O)c2cc(=O)c3ccccc3o2)sc2c1CCCC2,-0.57 (inactive)
4,O=C(O)c1cccc(N2C(=O)c3ccc4c5c(ccc(c35)C2=O)CC4)c1,8.86 (active)
5,Cc1cc(C)cc(Nc2nccc(=O)[nH]2)c1,-2.01 (inactive)
6,COc1cc(NC(=O)c2nn3c(C(F)(F)F)cc(-c4cccs4)nc3c2Cl)cc([N+](=O)[O-])c1,-3.72 (inactive)
7,O=C(O)C1CCCN(c2cnccn2)C1 (centres undefined),0.23 (inactive)
8,O=C(C1CCN(S(=O)(=O)c2cccs2)CC1)N1CCN(c2ccccc2Cl)CC1,-0.01 (inactive)
9,CC(C)Cc1c(O)nc(SCC(=O)NCc2ccco2)[nH]c1=O,0.23 (inactive)
10,COC(=O)c1ccc([C@@H]2Nc3ccc(F)cc3[C@@H]3C=CC[C@@H]32)cc1,-0.78 (inactive)
11,CC(C)S(=O)(=O)c1cscc1N/C=C(/C#N)C(=O)C1CC1,0.29 (inactive)
12,CC(C)NC(=O)Nc1ccc2snnc2c1,5.16 (active)
13,COc1ccc(-c2n[nH]c3c2C(c2cccc(Br)c2)NC3=O)cc1 (centres undefined),0.39 (inactive)
14,Cc1ccc2nc(C3=C(O)CN(c4cc(Cl)ccc4C)C3=N)[nH]c2c1,-2.12 (inactive)
15,Cn1c(=O)n(CCc2ccccc2)c(=O)c2c3c(sc21)COC(C)(C)C3,-1.21 (inactive)
16,COc1cccc(CC2C(=O)Nc3ccccc32)c1OC (centres undefined),-0.98 (inactive)
17,COc1ccc(S(=O)(=O)N(C(=O)c2ccncc2)c2ccc3oc(=O)sc3c2)cc1OC,-3.46 (inactive)
18,CCCc1nc2sc3c(OCC)ncnc3c2c2c1COC(C)(C)C2,0.03 (inactive)
19,CCC1(C)Cc2ccccc2-c2[nH]c(=O)n(-c3ccccc3)c(=O)c21 (centres undefined),-2.42 (inactive)
20,Cn1c(=O)n(C)c2cc(CNC3CCCCC3)ccc21,-1.66 (inactive)

row,SMILES,z-score
1,Cc1nc2sc(C(c3cccc(Cl)c3)N3CCN(c4ccccc4)CC3)c(O)n2n1 (centres undefined),-0.28 (inactive)
2,Cc1ccc(C)c(C(=O)CSc2n[nH]c(-c3ccco3)n2)c1,8.74 (active)
3,CN(Cc1ccccc1)c1oc(-c2ccc(COc3ccccc3)o2)nc1C#N,1.1 (inactive)
4,COc1ccc(-c2noc(COc3cc(C)cc(C)c3C)n2)cc1OC,1.44 (inactive)
5,Cc1nc2cc(NCc3ccccn3)ccc2n1C,14.6 (active)
6,CCOc1ccc(OCCSc2nc3ccccc3n2CC(=O)O)cc1,-2.11 (inactive)
7,Cc1nc2sccn2c(=O)c1S(=O)(=O)N1CCOCC1,-0.79 (inactive)
8,COc1ccccc1-c1nc(SCC(=O)c2ccc(Br)cc2)n[nH]1,-0.98 (inactive)
9,CC(C)CC(=O)Nc1ccc2nsnc2c1,-1.58 (inactive)
10,O=C(/C=C/c1cccc([N+](=O)[O-])c1)Nc1ccc(O)c(-c2nc3ccccc3o2)c1,-3.5 (inactive)
11,CCC12CN3CC(CC)(CN(C1)C3c1cccc(N)c1)C2=O (centres undefined),-0.44 (inactive)
12,O=C(Nc1ccccc1)N1CCN(Cc2ccccc2)CC1,4.1 (inactive)
13,Cc1ccccc1-c1noc(-c2ccc(F)cc2)n1,-0.49 (inactive)
14,CC(C)c1ccc(C2c3c([nH][nH]c3=O)CC(C)(O)C2C(=O)OCc2ccccc2)cc1 (centres undefined),-1.98 (inactive)
15,CN1CCN(c2cc(NCCCC(=O)O)c3c4c(onc24)-c2ccccc2C3=O)CC1,0.14 (inactive)
16,O=C1CC(c2ccccc2)Sc2nc(-c3ccccc3)nn21 (centres undefined),-0.15 (inactive)
17,CCOC(=O)C(Sc1nc(N2CCOCC2)c2c(c1C#N)CC(C)(C)OC2)c1ccccc1 (centres undefined),-1.85 (inactive)
18,COc1ccc(C(=O)Oc2ccc3c(c2)oc(=O)c2ccccc23)cc1,-0.65 (inactive)
19,Cc1ccc(CC2CC(=O)N(c3nc(C)cc(C)n3)C2=O)cc1 (centres undefined),-0.93 (inactive)
